This is a sample that favours compounds with a hit; in the whole collection about 3.3% have one here.
BoNT-F LC inh – BoNT/F light chain protease inhibitors, primary screen, biochemical, flow cytometry, MLPCN library | inhibition, % at 10 µM | Multiplex microsphere protease cleavage assay | AID 588497, 2011 | Botulinum neurotoxin type F light chain protease (Clostridium botulinum) | 360,000 tested, 0.22% active; in the data active = inhibition above about 35%, passing the limit was not always enough; inconclusive = no clear call, values can overlap the other calls; note: plate controls were buffer without enzyme for full effect and enzyme alone for no effect
Anthrax LF inh2 – Bacillus anthracis LF protease inhibitors, primary screen, biochemical, multiplex microsphere, MLPCN library; 360,000 tested, 0.12% active; multiplex microsphere protease cleavage assay; inhibition, % at 10 µM; note: plate controls were buffer without enzyme for full effect and enzyme alone for no effect
MazF activator – activators of E. coli MazEF toxin-antitoxin RNase, primary screen, biochemical, fluorescence, uHTS; Endoribonuclease toxin MazF (Escherichia coli (strain K12)), P0AE70; AID 504720, 2011; activation, % at 20 µM; 350,000 tested, 0.32% active; FAM/BHQ RNA-DNA oligo cleavage fluorescence, 5 h; in the data active = activation above about 50%
Target sequence (P0AE70 whole entry, looked up): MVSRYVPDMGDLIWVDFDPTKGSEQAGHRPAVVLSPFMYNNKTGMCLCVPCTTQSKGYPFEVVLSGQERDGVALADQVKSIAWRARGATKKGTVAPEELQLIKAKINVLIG
BoNT A protease – BoNT/A light chain protease inhibitors, primary screen, biochemical, flow cytometry, MLPCN library. 360,000 tested, 0.17% active. multiplex microsphere protease substrate cleavage. inhibition, % at 10 µM. Botulinum neurotoxin type A light chain protease (Clostridium botulinum A str. ATCC 3502); note: plate controls were buffer without enzyme for full effect and enzyme alone for no effect
Autofluor counter – counter-screen for toxin protease inhibitors: compound fluorescence; 360,000 tested, 3.1% active; compound autofluorescence counterscreen, microsphere flow cytometry; stronger effect = higher value; fluorescence intensity (no concentration beside the values); AID 624483; in the data active = fluorescence intensity above about 16000; inconclusive = no clear call, values can overlap the other calls
SSB-PriA inh – inhibitors of Klebsiella pneumoniae PriA binding to SSB C-terminal tail, primary screen, biochemical, AlphaScreen | PriA–SSB C-terminal tail interaction (Klebsiella pneumoniae) | AlphaScreen SSBct-PriA binding, biotinylated peptide | inhibition, % at 33 µM | 430,000 tested, 0.6% active; in the data active = inhibition mostly above about 37%, no sharp cut-off; inactive = mostly below about 20%;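 note: plate controls were negative control peptide for no effect and reference peptide for full effect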
An asterisk follows results filed as active. Cut-off read from the data, not from the text of the source, unless noted: active = inhibition above about 30%; inconclusive = no clear call, values can overlap the other calls; inactive = below that.

Results for COc1ccc2c(C(=O)CN3CCN(c4ccccc4)CC3)c[nH]c2c1 ?
BoNT-F LC inh: -0.6; Anthrax LF inh2: -1.8; MazF activator: 29.7; BoNT A protease: inconclusive; Autofluor counter: 24933*; SSB-PriA inh: -9.1

Results for CCc1ccc(CCC(=O)Nc2nc(CC(C)=O)ns2)o1 ?
BoNT-F LC inh: 0.9; Anthrax LF inh2: -2.5; MazF activator: 7.6; BoNT A protease: 1.2; Autofluor counter: 16142*; SSB-PriA inh: -14.0

What do the screens show for `COC1(CNC(=O)c2ccccc2SC)Cc2ccccc2C1`?
SSB-PriA inh: -1.0

Results for CCN(CC)c1ccc(/C=N/c2sc3c(c2C#N)C2CCN3CC2)c(O)c1 ?
BoNT-F LC inh: 23.6; Anthrax LF inh2: 13.9; MazF activator: -419.0; BoNT A protease: 17.5; Autofluor counter: 22519*

How did CSc1nc2nccc(-c3ccc(Cl)cc3)n2n1 do in these assays?
BoNT-F LC inh: -9.9; Anthrax LF inh2: -3.1; MazF activator: -17.6; BoNT A protease: -0.2; Autofluor counter: 2518; SSB-PriA inh: 11.9

How did CCn1nc(C)c(NC(=O)c2cc(Br)ccc2Cl)c1C do in these assays?
BoNT-F LC inh: -0.8; Anthrax LF inh2: -5.2; MazF activator: -3.3; BoNT A protease: 0.3; Autofluor counter: 19900*; SSB-PriA inh: -4.8

What do the screens show for `O=c1[nH]c(SCc2ccccc2Cl)nc2c1CCC2`?
BoNT-F LC inh: -1.8; Anthrax LF inh2: -2.2; MazF activator: 3.5; BoNT A protease: -2.7; Autofluor counter: 23543*; SSB-PriA inh: -7.3

What do the screens show for `Fc1cccc(C[n+]2csc3ccccc32)c1`?
BoNT-F LC inh: -8.6; Anthrax LF inh2: -3.0; MazF activator: 6.7; BoNT A protease: -2.6; Autofluor counter: 17119*; SSB-PriA inh: 6.0

What do the screens show for `Cc1cc(Nc2cccc(F)c2)n2c(n1)nc1ccccc12`?
BoNT-F LC inh: 10.2; Anthrax LF inh2: 6.7; MazF activator: 57.5*; BoNT A protease: 0.6; Autofluor counter: 4124; SSB-PriA inh: 2.4

How did COc1cnc(-c2ccccn2)nc1Sc1ccccc1Cl do in these assays?
BoNT-F LC inh: -5.6; Anthrax LF inh2: -4.1; MazF activator: 6.2; BoNT A protease: -2.0; Autofluor counter: 16715*; SSB-PriA inh: 83.0*

What do the screens show for `CCOc1ccccc1N(C)S(=O)(=O)c1ccc2[nH]cc(C(=O)N(CCOC)CCOC)c(=O)c2c1`?
BoNT-F LC inh: -2.2; Anthrax LF inh2: -0.2; MazF activator: -10.6; BoNT A protease: -1.7; Autofluor counter: 3666; SSB-PriA inh: 2.0

What do the screens show for `COc1ccc(-c2n[nH]c(=O)c3nc(N)sc23)cc1`?
SSB-PriA inh: -8.0

How did Cc1onc(-c2ccccc2)c1-c1n[nH]c(=S)n1-c1ccccc1Cl do in these assays?
BoNT-F LC inh: -2.1; Anthrax LF inh2: -2.0; MazF activator: 2.9; BoNT A protease: -1.1; Autofluor counter: 22416*; SSB-PriA inh: -3.4

Results for Cc1nc2sc(C)c(C)n2c(=O)c1NC(=O)Cc1ccc(F)cc1 ?
SSB-PriA inh: -12.0

What do the screens show for `COc1cc(SC)ccc1C(=O)NCCOc1c(C)cc(C)cc1C`?
BoNT-F LC inh: -0.7; Anthrax LF inh2: -1.8; MazF activator: -3.8; BoNT A protease: -0.2; Autofluor counter: 20169*; SSB-PriA inh: -13.5

What do the screens show for `Cc1ccc(C(=O)C[n+]2cccc3ccccc32)cc1`?
BoNT-F LC inh: 53.3*; Anthrax LF inh2: 15.9; MazF activator: -21.7; BoNT A protease: 10.9; Autofluor counter: 5828; SSB-PriA inh: -12.6

Results for O=C(Cc1ccc(F)cc1)Nc1nc(-c2nc3ccccc3s2)cs1 ?
SSB-PriA inh: 2.0

How did O=C(CSc1ccc(NC(=O)c2cccc(F)c2)nn1)NCc1ccccc1 do in these assays?
SSB-PriA inh: -11.0

How did O=S(=O)(Nc1ccc(Cc2ccncc2)cc1)c1ccc(Cl)c(Cl)c1 do in these assays?
BoNT-F LC inh: 1.5; Anthrax LF inh2: -3.6; MazF activator: -1.0; BoNT A protease: 0.3; Autofluor counter: 16421*; SSB-PriA inh: -5.9

What do the screens show for `COC(=O)c1ccc(S(=O)(=O)N2CCC(Cn3cccn3)CC2)cc1`?
SSB-PriA inh: -3.0

What do the screens show for `O=C(O)c1cn(-c2ccccc2)nc1-c1ccc(Cl)cc1`?
BoNT-F LC inh: -8.6; Anthrax LF inh2: -9.0; MazF activator: -0.7; BoNT A protease: -6.0; Autofluor counter: 17250*; SSB-PriA inh: -10.6

How did COc1ccccc1NC(=O)CN1C(=O)C(C)Oc2ccccc21 (configuration not stated) do in these assays?
BoNT-F LC inh: 0.9; Anthrax LF inh2: 2.3; MazF activator: -6.0; BoNT A protease: 0.3; Autofluor counter: 22685*; SSB-PriA inh: -0.2

Results for Oc1ccc(-c2nc3cnccn3c2Nc2ccc3c(c2)OCCO3)cc1 ?
BoNT-F LC inh: -8.5; Anthrax LF inh2: 0.8; MazF activator: 6.8; BoNT A protease: -0.9; Autofluor counter: 5814; SSB-PriA inh: 15.5

Results for Cc1noc(C)c1S(=O)(=O)N1CCC(Oc2cc(C)n(C)c(=O)c2)CC1 ?
SSB-PriA inh: -3.0

How did CCN(Cc1ccccc1)C(=O)C1CCN(Cc2ccc(SC)cc2)CC1 do in these assays?
BoNT-F LC inh: 2.9; Anthrax LF inh2: 1.6; MazF activator: -22.3; BoNT A protease: 0.9; Autofluor counter: 4078; SSB-PriA inh: -15.0

What do the screens show for `CCOC(=O)c1c(C)[nH]c(C(=O)COC(=O)CN2C(=O)C3CCCCC3C2=O)c1C` (configuration not stated)?
BoNT-F LC inh: -1.4; Anthrax LF inh2: 7.3; MazF activator: -6.0; BoNT A protease: 1.5; Autofluor counter: 9323; SSB-PriA inh: -15.8

How did O=C(COc1ccc(S(=O)(=O)NCc2ccccc2)cc1Cl)NCc1ccncc1 do in these assays?
BoNT-F LC inh: -2.0; Anthrax LF inh2: -0.9; MazF activator: 0.1; BoNT A protease: 0.0; Autofluor counter: 6416; SSB-PriA inh: -12.5

How did CC1(C)CN(c2ccccc2)N(Cc2ccc(F)cc2)C1=O do in these assays?
BoNT-F LC inh: 10.9; Anthrax LF inh2: -1.1; MazF activator: -3.2; BoNT A protease: 7.5; Autofluor counter: 18014*; SSB-PriA inh: -29.7

What do the screens show for `Cc1nn(C(C)c2n[nH]c(=S)n2-c2ccc(F)cc2)c(C)c1[N+](=O)[O-]` (configuration not stated)?
BoNT-F LC inh: -6.3; Anthrax LF inh2: -1.8; MazF activator: -4.2; BoNT A protease: -2.6; Autofluor counter: 17161*; SSB-PriA inh: -5.0

Results for COc1cccc(NC(=O)CSc2nnc(Cc3cccs3)n2-c2ccc(C)cc2)c1 ?
BoNT-F LC inh: 6.6; Anthrax LF inh2: -7.2; MazF activator: -4.9; BoNT A protease: inconclusive; Autofluor counter: 14630; SSB-PriA inh: 13.5

What do the screens show for `C#CCOCCOCCOCCNc1nc(N2CCN(C(=O)[C@H]([C@@H](C)CC)n3cc([C@@H](N)Cc4ccc(O)cc4)nn3)CC2)nc(N2CCN(C(=O)[C@H]([C@@H](C)CC)n3cc([C@@H](N)Cc4ccc(O)cc4)nn3)CC2)n1`?
BoNT-F LC inh: -25.7; Anthrax LF inh2: -1.2; MazF activator: 51.2*; BoNT A protease: -0.8; Autofluor counter: 4226; SSB-PriA inh: -1.4

Assay outcomes as filed in PubChem BioAssay.
